Data taken from ChEMBL document CHEMBL3988442, “University of Dundee, Small-Polar-MMV Screening Library” (2021).
Measured potencies and affinities stand elsewhere.

What follows are compounds tested against Protein translocase subunit SecA (Escherichia coli (strain K12)) (UniProt P10408) (assay: Assay to Identify E. coli SecA ATPase Inhibitors). Settings: 30 µM.
Format: functional
Design: scale not given: direction of the effect not stated beside the values

Sequence of Protein translocase subunit SecA (Escherichia coli (strain K12)) (P10408 whole entry): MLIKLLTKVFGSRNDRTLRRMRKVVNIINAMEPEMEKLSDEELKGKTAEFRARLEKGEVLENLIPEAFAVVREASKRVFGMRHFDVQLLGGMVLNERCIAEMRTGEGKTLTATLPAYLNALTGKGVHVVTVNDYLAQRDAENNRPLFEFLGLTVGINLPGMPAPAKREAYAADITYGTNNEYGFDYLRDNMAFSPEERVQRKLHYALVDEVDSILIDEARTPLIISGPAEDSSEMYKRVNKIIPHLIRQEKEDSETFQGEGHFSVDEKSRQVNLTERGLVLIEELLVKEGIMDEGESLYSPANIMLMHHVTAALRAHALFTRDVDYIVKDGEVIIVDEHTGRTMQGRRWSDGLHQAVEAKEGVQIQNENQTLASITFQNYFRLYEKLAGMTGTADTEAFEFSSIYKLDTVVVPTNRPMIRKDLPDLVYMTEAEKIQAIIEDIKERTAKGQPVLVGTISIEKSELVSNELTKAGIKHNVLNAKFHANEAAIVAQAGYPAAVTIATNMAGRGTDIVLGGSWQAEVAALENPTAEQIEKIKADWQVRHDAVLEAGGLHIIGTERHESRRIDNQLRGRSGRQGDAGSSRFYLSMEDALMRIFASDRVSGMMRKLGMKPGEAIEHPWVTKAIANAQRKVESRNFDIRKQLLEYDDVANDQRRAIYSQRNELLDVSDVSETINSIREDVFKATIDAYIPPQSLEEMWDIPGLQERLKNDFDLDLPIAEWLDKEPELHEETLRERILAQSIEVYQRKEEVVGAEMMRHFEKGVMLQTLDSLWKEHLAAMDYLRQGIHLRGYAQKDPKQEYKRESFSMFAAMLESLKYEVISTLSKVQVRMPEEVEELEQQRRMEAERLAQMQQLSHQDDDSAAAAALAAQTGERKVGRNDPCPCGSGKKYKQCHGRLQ

SMILES | Percent Effect
COCCN1CC[C@@H]2O[C@@H](COCC(=O)N3CCCC3)CC[C@@H]21 | -3.65%
O=C(c1ccc[nH]1)N1CCCC(c2cc(C(F)(F)F)[nH]n2)C1 (stereo not drawn) | -5.38%
O=C(c1coc(COc2cccc(F)c2)n1)N1CC[C@H](O)[C@@H](O)C1 | -4.21%
Cc1nnc2n1CCN(CCOc1ccccc1)C2 | -2.71%
c1ccc(OCCN2CCCC(c3noc(C4CC4)n3)C2)cc1 (stereo not drawn) | -8.89%
Cn1ccc(CN2CCC(OCCc3ccccc3)CC2)cc1=O | -2.81%
COC1COC2(CCN(Cc3ccccc3Cl)CC2)C1 (stereo not drawn) | -5.82%
COc1cccc(S(=O)(=O)N2CCn3cnc(COCC4CC4)c3C2)c1 | -2.27%
Cc1ncsc1C(=O)N(C)CCc1ccncc1 | -2.19%
Cc1cc(C)n(C2CCCN(C(=O)Cc3csc(C)n3)C2)n1 (stereo not drawn) | -3.62%
O=C(NCCNc1cnccn1)N1CCN(Cc2cccnc2)CC1 | -5.13%
Cc1cc(NC(=O)NCC(C)O)n(C)n1 (stereo not drawn) | -5.54%
CCc1nccn1C1CCCN(C(=O)c2cnn(C)c2C2CC2)C1 (stereo not drawn) | -5.61%
CCOCC(O)CN1CCN(C(=O)c2cccnc2OC)CC1 (stereo not drawn) | -3.44%
O=C(CN1CCc2cncnc2C1)NCCOc1ccccc1 | -4.25%
Cc1nc(N2CCCCC2)ncc1C(=O)N1CC(C)(C)[C@@](C)(O)C1 | -4.9%
c1cncc(-c2nccc(CN3CCCC3)n2)c1 | -0.958%
O=C(NC1CCCC1)N1CCCC(c2nccn2Cc2ccncc2)C1 (stereo not drawn) | -3.14%
Cc1cc(CN2CCOC(CN(C)c3cccnn3)C2)no1 (stereo not drawn) | -4.31%
Cn1cc(CNCCn2cccn2)c(-c2cccnc2)n1 | -3.75%

SMILES | Percent Effect
O=C1NC2(CCN(C(=O)c3ccccc3)CC2)CC1c1cccnc1 (stereo not drawn) | -4.51%
Cc1cnn(CC2CCCN2Cc2coc(-c3ccccc3)n2)c1 (stereo not drawn) | 0.182%
Cc1nc(CN2CCOCC3(CCN(c4cccnc4)CC3)C2)cs1 | -4.45%
CNS(=O)(=O)c1ccc(C(=O)N2CCCC2Cc2ccccc2)o1 (stereo not drawn) | -3.24%
CN(CCC(F)(F)F)C(=O)[C@H]1CSCN1C(=O)OC(C)(C)C | -4.76%
O=C(CN1CCOC(Cn2cccn2)C1)Nc1nncs1 (stereo not drawn) | -7.55%
CS(=O)(=O)NC1CCCN(C(=O)NCc2cc[nH]n2)C1 (stereo not drawn) | -5.06%
c1cnc2c(c1)cc(C1CCOCC1)n2CCN1CCOCC1 | -3.29%
CN(C)C(=O)COCc1cncc2c1CCN(Cc1nccn1C)C2 | -2.93%
CN(C)S(=O)(=O)N1C[C@@H]2CC[C@H](C1)N(Cc1ccc3nsnc3c1)C2 | -6.44%
CN(C)C(CNC(=O)c1cccc(-n2cnnn2)c1)c1ccccc1Cl (stereo not drawn) | -1.38%
Cc1cc(C)n(CC2CN(Cc3cscn3)CCO2)n1 (stereo not drawn) | -2.86%
Cc1ccc(NC2CCN(C(=O)c3c(C)noc3C)CC2)nn1 | -4.36%
Cc1nc(N2CCOCC2)nc2c1CCN(C(=O)NC1CCCC1)CC2 | -0.181%
CCOc1nnc(CN(C)CC2CCCN2c2cccnn2)s1 (stereo not drawn) | -2.36%
CN1N=C(C(=O)N(Cc2ccco2)C2CC2)CCC1=O | -3.94%
COc1cccc(CNC(CN2CCN(C)CC2)c2ccccc2)c1 (stereo not drawn) | -5.66%
Cc1csc2c(=O)n3c(nc12)CCN(C(=O)c1cccnc1)CC3 | -2.51%
CC(C)n1ncc2cc(NC(=O)N3CCC(N4CCCC4)C3)cnc21 (stereo not drawn) | -1.2%

What follows are compounds tested against T1, Ubiquitin-activating enzyme e1, putative (Leishmania donovani (strain BPK282A1)) (UniProt E9BSI1) (assay: Leishmania donovani Ubiquitin Activating Enzyme (LdE1)). Settings: 30 µM.
T1 sequence (whole entry): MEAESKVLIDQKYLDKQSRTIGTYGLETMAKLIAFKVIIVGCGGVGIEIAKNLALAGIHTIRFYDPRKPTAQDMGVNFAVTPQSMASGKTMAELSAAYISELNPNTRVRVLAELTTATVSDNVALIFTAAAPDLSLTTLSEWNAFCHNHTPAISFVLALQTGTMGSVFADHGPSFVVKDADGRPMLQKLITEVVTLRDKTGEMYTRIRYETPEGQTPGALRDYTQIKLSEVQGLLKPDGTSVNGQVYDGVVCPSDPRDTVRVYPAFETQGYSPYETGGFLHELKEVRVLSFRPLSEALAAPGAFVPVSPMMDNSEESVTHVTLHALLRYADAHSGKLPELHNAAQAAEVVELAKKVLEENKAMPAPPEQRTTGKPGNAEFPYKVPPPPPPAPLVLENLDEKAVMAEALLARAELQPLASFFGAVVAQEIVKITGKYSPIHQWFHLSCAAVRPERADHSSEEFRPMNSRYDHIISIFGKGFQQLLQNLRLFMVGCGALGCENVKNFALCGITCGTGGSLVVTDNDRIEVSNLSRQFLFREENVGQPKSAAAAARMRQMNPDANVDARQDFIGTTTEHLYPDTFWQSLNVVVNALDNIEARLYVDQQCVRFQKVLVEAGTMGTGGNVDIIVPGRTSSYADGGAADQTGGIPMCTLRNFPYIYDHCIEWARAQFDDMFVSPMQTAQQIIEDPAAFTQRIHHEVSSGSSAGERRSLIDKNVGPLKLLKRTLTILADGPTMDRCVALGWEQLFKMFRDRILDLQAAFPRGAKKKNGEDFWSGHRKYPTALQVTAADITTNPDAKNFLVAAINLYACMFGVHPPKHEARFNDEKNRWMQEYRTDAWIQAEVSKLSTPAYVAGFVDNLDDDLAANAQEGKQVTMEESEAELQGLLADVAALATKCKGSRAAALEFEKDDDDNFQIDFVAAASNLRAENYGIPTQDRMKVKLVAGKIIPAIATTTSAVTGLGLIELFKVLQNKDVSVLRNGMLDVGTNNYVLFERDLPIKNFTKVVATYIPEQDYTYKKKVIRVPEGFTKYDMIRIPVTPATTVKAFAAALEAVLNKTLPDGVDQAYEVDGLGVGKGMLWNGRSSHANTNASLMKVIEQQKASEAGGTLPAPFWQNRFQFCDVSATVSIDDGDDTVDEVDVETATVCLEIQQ
Format: functional
Design: scale not given: direction of the effect not stated beside the values

SMILES | Percent Effect
COCCN1CC[C@@H]2O[C@@H](COCC(=O)N3CCCC3)CC[C@@H]21 | 5.48%
O=C(c1ccc[nH]1)N1CCCC(c2cc(C(F)(F)F)[nH]n2)C1 (stereo not drawn) | -10.5%
O=C(c1coc(COc2cccc(F)c2)n1)N1CC[C@H](O)[C@@H](O)C1 | 2.7%
Cc1nnc2n1CCN(CCOc1ccccc1)C2 | -1.27%
c1ccc(OCCN2CCCC(c3noc(C4CC4)n3)C2)cc1 (stereo not drawn) | 0%
Cn1ccc(CN2CCC(OCCc3ccccc3)CC2)cc1=O | 0%
COC1COC2(CCN(Cc3ccccc3Cl)CC2)C1 (stereo not drawn) | 1.33%
COc1cccc(S(=O)(=O)N2CCn3cnc(COCC4CC4)c3C2)c1 | 2.67%
Cc1ncsc1C(=O)N(C)CCc1ccncc1 | 2.63%
Cc1cc(C)n(C2CCCN(C(=O)Cc3csc(C)n3)C2)n1 (stereo not drawn) | 0%
O=C(NCCNc1cnccn1)N1CCN(Cc2cccnc2)CC1 | 8.86%
Cc1cc(NC(=O)NCC(C)O)n(C)n1 (stereo not drawn) | 10.5%
CCc1nccn1C1CCCN(C(=O)c2cnn(C)c2C2CC2)C1 (stereo not drawn) | 8.11%
CCOCC(O)CN1CCN(C(=O)c2cccnc2OC)CC1 (stereo not drawn) | 0%
O=C(CN1CCc2cncnc2C1)NCCOc1ccccc1 | 21.1%
Cc1nc(N2CCCCC2)ncc1C(=O)N1CC(C)(C)[C@@](C)(O)C1 | 0%
c1cncc(-c2nccc(CN3CCCC3)n2)c1 | 6.76%
O=C(NC1CCCC1)N1CCCC(c2nccn2Cc2ccncc2)C1 (stereo not drawn) | 4.17%
Cc1cc(CN2CCOC(CN(C)c3cccnn3)C2)no1 (stereo not drawn) | 0%
Cn1cc(CNCCn2cccn2)c(-c2cccnc2)n1 | 0%

SMILES | Percent Effect
O=C1NC2(CCN(C(=O)c3ccccc3)CC2)CC1c1cccnc1 (stereo not drawn) | -2.74%
Cc1cnn(CC2CCCN2Cc2coc(-c3ccccc3)n2)c1 (stereo not drawn) | -11%
Cc1nc(CN2CCOCC3(CCN(c4cccnc4)CC3)C2)cs1 | 5.41%
CNS(=O)(=O)c1ccc(C(=O)N2CCCC2Cc2ccccc2)o1 (stereo not drawn) | -42.1%
CN(CCC(F)(F)F)C(=O)[C@H]1CSCN1C(=O)OC(C)(C)C | 0%
O=C(CN1CCOC(Cn2cccn2)C1)Nc1nncs1 (stereo not drawn) | 10.4%
CS(=O)(=O)NC1CCCN(C(=O)NCc2cc[nH]n2)C1 (stereo not drawn) | -31.2%
c1cnc2c(c1)cc(C1CCOCC1)n2CCN1CCOCC1 | 14.9%
CN(C)C(=O)COCc1cncc2c1CCN(Cc1nccn1C)C2 | 7.79%
CN(C)S(=O)(=O)N1C[C@@H]2CC[C@H](C1)N(Cc1ccc3nsnc3c1)C2 | 9.72%
CN(C)C(CNC(=O)c1cccc(-n2cnnn2)c1)c1ccccc1Cl (stereo not drawn) | 2.74%
Cc1cc(C)n(CC2CN(Cc3cscn3)CCO2)n1 (stereo not drawn) | 23.7%
Cc1ccc(NC2CCN(C(=O)c3c(C)noc3C)CC2)nn1 | 13.2%
Cc1nc(N2CCOCC2)nc2c1CCN(C(=O)NC1CCCC1)CC2 | 6.67%
CCOc1nnc(CN(C)CC2CCCN2c2cccnn2)s1 (stereo not drawn) | 7.89%
CN1N=C(C(=O)N(Cc2ccco2)C2CC2)CCC1=O | 0%
COc1cccc(CNC(CN2CCN(C)CC2)c2ccccc2)c1 (stereo not drawn) | 5.41%
Cc1csc2c(=O)n3c(nc12)CCN(C(=O)c1cccnc1)CC3 | 9.46%
CC(C)n1ncc2cc(NC(=O)N3CCC(N4CCCC4)C3)cnc21 (stereo not drawn) | -5.41%
